Experiments:
[1] = biological target: T1, Aspartate--tRNA(Asp/Asn) ligase (Mycobacterium tuberculosis (strain ATCC 25618 / H37Rv)) (UniProt P9WFW3); experiment: Assay for Asp RNA synthetase-1 from Mycobacterium tuberculosis; type: functional; parameters: scale not given: direction of the effect not stated beside the values; settings: 30 µM; further: in the data most compounds retested in dose-response had high values
T1 sequence (whole entry): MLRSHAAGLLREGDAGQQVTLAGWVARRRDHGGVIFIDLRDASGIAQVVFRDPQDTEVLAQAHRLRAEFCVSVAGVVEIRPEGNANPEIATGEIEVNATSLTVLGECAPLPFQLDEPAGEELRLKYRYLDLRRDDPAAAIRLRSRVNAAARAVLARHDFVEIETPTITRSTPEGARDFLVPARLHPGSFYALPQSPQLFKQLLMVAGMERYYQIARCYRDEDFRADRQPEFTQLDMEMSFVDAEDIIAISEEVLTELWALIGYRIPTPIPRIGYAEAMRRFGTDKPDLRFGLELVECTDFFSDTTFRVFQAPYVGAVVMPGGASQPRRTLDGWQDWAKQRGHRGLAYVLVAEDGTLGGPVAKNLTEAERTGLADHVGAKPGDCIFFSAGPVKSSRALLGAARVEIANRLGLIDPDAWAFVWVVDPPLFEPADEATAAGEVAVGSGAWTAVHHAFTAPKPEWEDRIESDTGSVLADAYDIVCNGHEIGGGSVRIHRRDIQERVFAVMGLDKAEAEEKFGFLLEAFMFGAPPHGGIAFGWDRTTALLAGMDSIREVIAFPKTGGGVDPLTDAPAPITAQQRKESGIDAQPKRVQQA

[2] = biological target: Shiga toxin 2 (Escherichia coli O157:H7) (UniProt P09385+P09386); experiment: E. coli 0.157:H7 Shiga Toxin SOP - stx2 screening assay; type: functional; parameters: scale not given: direction of the effect not stated beside the values; settings: 30 µM

With `COc1cccc([C@@H]2CN(C(=O)c3ccc(C)cc3O)C[C@H]2C(=O)O)c1` as the compound, how does the Percent Effect [1] read?
The Percent Effect was 1.74%.

What about the Percent Effect [2] of the same compound?
The Percent Effect was -5.94%.

Which results are given for `Cc1ccc(NC(=O)N2CCOC(C)C2)cc1Cl` (stereo not given)?
Percent Effect [1]: 0.866%; Percent Effect [2]: 1.77%

What does the source list for `CC(C)OCCN(Cc1cccc(O)c1)C1CCC(O)CC1` (stereo not given)?
Percent Effect [1]: 3.29%; Percent Effect [2]: -13.5%

What does the source list for `COCCc1noc(CN2CCOC(Cn3nc(C)cc3C)C2)n1` (stereo not given)?
Percent Effect [1]: -2.55%; Percent Effect [2]: -7.72%

Which results are given for `CCOc1ncccc1NC(=O)c1cc(C)c(C)s1`?
Percent Effect [1]: -2.03%; Percent Effect [2]: 3.75%

Which results are given for `Cc1ccc(NC2CCN(C(=O)c3cccn3C)CC2)nn1`?
Percent Effect [1]: -9.26%; Percent Effect [2]: -60.3%

What does the source list for `COc1ccc(-c2cnc(CN3CCn4c(C)nnc4C3)o2)cc1`?
Percent Effect [1]: 0.144%; Percent Effect [2]: -27.2%

`Cn1ncc2c(NCCC34CCCN3CCC4)nc(C3CCCC3)nc21` was tested. Which Percent Effect [1] did it give?
Its Percent Effect is 8.28%.

What about the Percent Effect [2] of the same compound?
Its Percent Effect is -7.47%.

`CCc1nc(CN2CCCN(c3nc4ccccc4o3)CC2)no1` was tested. Which Percent Effect [1] did it give?
Its Percent Effect is 5.41%.

And the Percent Effect [2]?
Its Percent Effect is -69.6%.

`NS(=O)(=O)CCNC(=O)c1nnn(-c2ccc(F)cc2)c1C1CC1` was tested. Which Percent Effect [1] did it give?
The Percent Effect was -3.36%.

And the Percent Effect [2]?
The Percent Effect was -8.62%.

With `CC(C)NC(=O)CC1COC2(CCN(Cc3ccccc3)CC2)C1` (stereo not given) as the compound, how does the Percent Effect [1] read?
Its Percent Effect is -2.02%.

And the Percent Effect [2]?
Its Percent Effect is -36%.

For `CNS(=O)(=O)c1ccc(C(=O)N2CCCC2c2ccccc2)o1` (stereo not given), which Percent Effect [1] is on record?
The Percent Effect was -0.871%.

What about the Percent Effect [2] of the same compound?
The Percent Effect was 34%.

How did the Percent Effect [1] turn out when `CCC1=N[C@@]2(CC[C@@H]3CN(C(=O)NCc4ccccc4)C[C@@H]32)C(=O)N1C` was run?
The Percent Effect was 2.18%.

And the Percent Effect [2]?
Its Percent Effect is 3.06%.

Which Percent Effect [1] does the source give for `Cc1cnc(CN(C)C2CCN(CCn3cc(C#N)cn3)C2)o1` (stereo not given) here?
The Percent Effect was 5.46%.

And the Percent Effect [2]?
The Percent Effect was 17.1%.

For `O=C1CC(c2ccccc2)C2(CCN(CC3CC3)CC2)N1` (stereo not given), which Percent Effect [1] is on record?
The Percent Effect was -1.66%.

And the Percent Effect [2]?
Its Percent Effect is -14.7%.

With `Cn1cnc(S(=O)(=O)NCCN2CCCCCC2=O)c1Cl` as the compound, how does the Percent Effect [1] read?
The Percent Effect was -1.7%.

And the Percent Effect [2]?
The Percent Effect was 17.3%.

`CS(=O)(=O)N1CC[C@]2(C[C@@H](OCC3CCC3)CO2)C1` was tested. Which Percent Effect [1] did it give?
The Percent Effect was -2.3%.

What about the Percent Effect [2] of the same compound?
Its Percent Effect is 6.17%.

What does the source list for `O=C(c1ccc(Br)s1)N1CCN(Cc2ccc(OC(F)(F)F)cc2)CC1`?
Percent Effect [1]: -3.13%; Percent Effect [2]: -21.7%

Which Percent Effect [1] does the source give for `O=C1CC(c2ccco2)c2sc(C(=O)O)c(-c3ccccc3)c2N1` (stereo not given) here?
Its Percent Effect is 7.4%.

And the Percent Effect [2]?
Its Percent Effect is 19%.

How did the Percent Effect [1] turn out when `CN(C)C(=O)CNC(=O)c1ccc(Cl)cc1F` was run?
The Percent Effect was -6.71%.

What about the Percent Effect [2] of the same compound?
Its Percent Effect is -8.79%.

Which results are given for `Cc1cnc(CNc2c(F)cccc2-n2cccn2)o1`?
Percent Effect [1]: -2.01%; Percent Effect [2]: -27.4%

How did the Percent Effect [1] turn out when `O=C(O)c1ccc2ccc(N3CCN(CC4CC4)CC3)n2c1` was run?
The Percent Effect was -6.96%.

What about the Percent Effect [2] of the same compound?
The Percent Effect was -15.7%.

What does the source list for `C1CC1c1nsc(N2CCN(C3CC3)CC2)n1`?
Percent Effect [1]: 2.04%; Percent Effect [2]: -7.43%

`CCCn1nc2c(cc1=O)CN(CCS(C)(=O)=O)CC2` was tested. Which Percent Effect [1] did it give?
Its Percent Effect is 5.96%.

What about the Percent Effect [2] of the same compound?
Its Percent Effect is 0.931%.

With `CN1CCN(C(=O)c2ccc(=O)n(C)c2)c2ccccc21` as the compound, how does the Percent Effect [1] read?
The Percent Effect was -7.61%.

What about the Percent Effect [2] of the same compound?
Its Percent Effect is -16.6%.

For `CCc1cnc(CN(C(C)=O)C2CCN(CCc3cccs3)C2)o1` (stereo not given), which Percent Effect [1] is on record?
Its Percent Effect is -1.49%.

What about the Percent Effect [2] of the same compound?
Its Percent Effect is 21.4%.

What does the source list for `CCN1C[C@@H]2[C@@H](OC)CCN(S(=O)(=O)c3ccccc3F)[C@@H]2C1`?
Percent Effect [1]: -3.02%; Percent Effect [2]: 0.716%

Which Percent Effect [1] does the source give for `CN1CCN(CCO)C(=O)C12CCN(Cc1ccsc1)CC2` here?
The Percent Effect was -3.89%.

And the Percent Effect [2]?
The Percent Effect was -1.74%.

For `CCOc1ccc(N2CCCN=C2NC(=O)c2ccccc2C)cc1`, which Percent Effect [1] is on record?
The Percent Effect was 4.31%.

And the Percent Effect [2]?
Its Percent Effect is -57.5%.

For `Cc1ccc(C(=O)NC2CCN(C(=O)Nc3ccccn3)CC2)o1`, which Percent Effect [1] is on record?
Its Percent Effect is 5.16%.

What about the Percent Effect [2] of the same compound?
Its Percent Effect is 25.6%.

How did the Percent Effect [1] turn out when `CCOCC(O)CN1CCN(C(=O)c2ccc(OC)cc2F)CC1` (stereo not given) was run?
Its Percent Effect is -10.1%.

What about the Percent Effect [2] of the same compound?
Its Percent Effect is -5.15%.

`Cc1ccc2c(ccn2CCC(=O)N2CCC(C(N)=O)CC2)c1` was tested. Which Percent Effect [1] did it give?
Its Percent Effect is 0.842%.

What about the Percent Effect [2] of the same compound?
Its Percent Effect is -2.06%.

How did the Percent Effect [1] turn out when `CN(Cc1ccc(Cl)s1)C(=O)NCc1nnc2n1CCC2` was run?
The Percent Effect was 0%.

What about the Percent Effect [2] of the same compound?
The Percent Effect was 27.4%.

What does the source list for `CN1C[C@H]2CCN(C(=O)NC3CCCC3)CC[C@H]2S1(=O)=O`?
Percent Effect [1]: 2.12%; Percent Effect [2]: -19.5%

For `CCOC(=O)N1CCN(C(=O)CCn2ccc3c(OC)cccc32)CC1`, which Percent Effect [1] is on record?
The Percent Effect was 0.389%.

And the Percent Effect [2]?
The Percent Effect was -14.3%.

Which Percent Effect [1] does the source give for `CC(=O)N1CCC2(CCCN(C(=O)c3ccccc3)C2)C1` (stereo not given) here?
Its Percent Effect is -1.28%.

What about the Percent Effect [2] of the same compound?
Its Percent Effect is -1.81%.

For `CCN(Cc1cccc(Cl)c1)Cc1nc2c(cnn2C)c(=O)[nH]1`, which Percent Effect [1] is on record?
Its Percent Effect is -2.28%.

What about the Percent Effect [2] of the same compound?
Its Percent Effect is 31.3%.

With `COc1ccc(C(CNC(=O)Nc2cn[nH]c2)N2CCOCC2)cc1` (stereo not given) as the compound, how does the Percent Effect [1] read?
The Percent Effect was 1.21%.

What about the Percent Effect [2] of the same compound?
Its Percent Effect is 23.8%.

`CS(=O)(=O)NCC1CCCN(C(=O)COCC(F)(F)F)C1` (stereo not given) was tested. Which Percent Effect [1] did it give?
The Percent Effect was -4.43%.

And the Percent Effect [2]?
The Percent Effect was -24%.

For `C[C@@H]1CN(C(=O)NC2CC2)C[C@]12CCN(c1ccsc1)C2=O`, which Percent Effect [1] is on record?
Its Percent Effect is 2.34%.

What about the Percent Effect [2] of the same compound?
The Percent Effect was -3.08%.

Which Percent Effect [1] does the source give for `CC1CN(C)c2ccccc2CN1C(=O)c1ccncc1` (stereo not given) here?
Its Percent Effect is 6.3%.

What about the Percent Effect [2] of the same compound?
The Percent Effect was -12.6%.

Which Percent Effect [1] does the source give for `CC(C)OCc1ccc(CNC(=O)CC(F)(F)F)cc1` here?
Its Percent Effect is -1.66%.

What about the Percent Effect [2] of the same compound?
The Percent Effect was 12.4%.

What does the source list for `O=C1CCCN1CC1CN(C(=O)CC2CCCC2)Cc2nccn2C1` (stereo not given)?
Percent Effect [1]: 4.01%; Percent Effect [2]: -4.12%

Which Percent Effect [1] does the source give for `CS(=O)(=O)c1ccc(CNC(=O)N2CCC(C(N)=O)C2)cc1` (stereo not given) here?
Its Percent Effect is -1.49%.

What about the Percent Effect [2] of the same compound?
Its Percent Effect is -11.7%.

With `CN(C)CCCNC(=O)CNC(=O)N1CCc2c([nH]c3ccccc23)C1` as the compound, how does the Percent Effect [1] read?
Its Percent Effect is 4.82%.

What about the Percent Effect [2] of the same compound?
Its Percent Effect is -42.4%.

`CN(C)CC(=O)N1CCC2(CC(=O)N(c3cccc(C#N)c3)C2)C1` (stereo not given) was tested. Which Percent Effect [1] did it give?
Its Percent Effect is 7.58%.

And the Percent Effect [2]?
Its Percent Effect is 1.05%.

Which Percent Effect [1] does the source give for `COCCC(=O)N1CCN(CCN(C)C)c2ncccc2C1` here?
Its Percent Effect is 4.55%.

What about the Percent Effect [2] of the same compound?
Its Percent Effect is -25.6%.

What does the source list for `O=C(O)c1cc(S(=O)(=O)Nc2cc(F)ccc2F)cc2c1OCCO2`?
Percent Effect [1]: -2.5%; Percent Effect [2]: 31.1%

For `CN(C)C(=O)CN1C[C@@H]2CC[C@H](C1)N(Cc1cc(F)ccc1F)C2`, which Percent Effect [1] is on record?
Its Percent Effect is -0.16%.

What about the Percent Effect [2] of the same compound?
Its Percent Effect is -37.1%.

With `Cc1cnn(CC2CCCN2CCc2nc3ccccc3c(=O)[nH]2)c1` (stereo not given) as the compound, how does the Percent Effect [1] read?
Its Percent Effect is -3.23%.

What about the Percent Effect [2] of the same compound?
The Percent Effect was 2.14%.

Reference: ChEMBL document CHEMBL3988442, “University of Dundee, Small-Polar-MMV Screening Library” (2021)
